Residue numbers refer to the chain shown, from its start. Over roughly 16,000 sequences, “ka relative to ugcaugu” has its median near 0.096; the highest 2% begin near 0.35. Shown is part of a subset that was picked to be rich in the highest values.

Data on 36 molecules can be found in paper PMC9911399, “Two distinct binding modes provide the RNA-binding protein RbFox with extraordinary sequence specificity”.

First the molecules themselves.
B1: CGUAUUA (DNA:RNA)
RNA: GGGAGACCGGAAUUCAGAUUGUCCCGUAUUAUUAAAUCCCGUCGUAGCCACCA
DNA 1: CAATCTGAATTCCGGTCTCCC
DNA 2: TGGTGGCTACGACGGGATT
B2: AUGUGAG (DNA:RNA)
RNA: GGGAGACCGGAAUUCAGAUUGUCCAUGUGAGUUAAAUCCCGUCGUAGCCACCA
DNA 1: CAATCTGAATTCCGGTCTCCC
DNA 2: TGGTGGCTACGACGGGATT
B3: GAUAGGC (DNA:RNA)
RNA: B1 RNA with C25G, G26A, U29G, U30G, A31C
DNA 1: CAATCTGAATTCCGGTCTCCC
DNA 2: TGGTGGCTACGACGGGATT
B4: AAGUUCU (DNA:RNA)
RNA: B2 RNA with U26A, G29U, A30C, G31U
DNA 1: CAATCTGAATTCCGGTCTCCC
DNA 2: TGGTGGCTACGACGGGATT
B5: UGAUCUG (DNA:RNA)
RNA: B2 RNA with A25U, U26G, G27A, G29C, A30U
DNA 1: CAATCTGAATTCCGGTCTCCC
DNA 2: TGGTGGCTACGACGGGATT
B6: CGUGAUC (DNA:RNA)
RNA: B1 RNA with A28G, U29A, A31C
DNA 1: CAATCTGAATTCCGGTCTCCC
DNA 2: TGGTGGCTACGACGGGATT
B7: UGUGAUG (DNA:RNA)
RNA: B1 RNA with C25U, A28G, U29A, A31G
DNA 1: CAATCTGAATTCCGGTCTCCC
DNA 2: TGGTGGCTACGACGGGATT
B8: UGUGAUC (DNA:RNA)
RNA: B1 RNA with C25U, A28G, U29A, A31C
DNA 1: CAATCTGAATTCCGGTCTCCC
DNA 2: TGGTGGCTACGACGGGATT
B9: CGUGAUG (DNA:RNA)
RNA: B1 RNA with A28G, U29A, A31G
DNA 1: CAATCTGAATTCCGGTCTCCC
DNA 2: TGGTGGCTACGACGGGATT
B10: UGUGUGA (DNA:RNA)
RNA: B1 RNA with C25U, A28G, U30G
DNA 1: CAATCTGAATTCCGGTCTCCC
DNA 2: TGGTGGCTACGACGGGATT
B11: GCGAGGG (DNA:RNA)
RNA: B2 RNA with A25G, U26C, U28A, A30G
DNA 1: CAATCTGAATTCCGGTCTCCC
DNA 2: TGGTGGCTACGACGGGATT
B12: GUCAGAC (DNA:RNA)
RNA: B2 RNA with A25G, G27C, U28A, G31C
DNA 1: CAATCTGAATTCCGGTCTCCC
DNA 2: TGGTGGCTACGACGGGATT
B13: CAAGAAC (DNA:RNA)
RNA: B2 RNA with A25C, U26A, G27A, U28G, G29A, G31C
DNA 1: CAATCTGAATTCCGGTCTCCC
DNA 2: TGGTGGCTACGACGGGATT
B14: UCGGUAA (DNA:RNA)
RNA: B2 RNA with A25U, U26C, U28G, G29U, G31A
DNA 1: CAATCTGAATTCCGGTCTCCC
DNA 2: TGGTGGCTACGACGGGATT
B15: CUCCUAG (DNA:RNA)
RNA: B2 RNA with A25C, G27C, U28C, G29U
DNA 1: CAATCTGAATTCCGGTCTCCC
DNA 2: TGGTGGCTACGACGGGATT
B16: AUUGUGA (DNA:RNA)
RNA: B1 RNA with C25A, G26U, A28G, U30G
DNA 1: CAATCTGAATTCCGGTCTCCC
DNA 2: TGGTGGCTACGACGGGATT
B17: CCGUAUC (DNA:RNA)
RNA: B2 RNA with A25C, U26C, G29A, A30U, G31C
DNA 1: CAATCTGAATTCCGGTCTCCC
DNA 2: TGGTGGCTACGACGGGATT
B18: GUAUCUC (DNA:RNA)
RNA: B2 RNA with A25G, G27A, G29C, A30U, G31C
DNA 1: CAATCTGAATTCCGGTCTCCC
DNA 2: TGGTGGCTACGACGGGATT
B19: UUGUAUC (DNA:RNA)
RNA: B2 RNA with A25U, G29A, A30U, G31C
DNA 1: CAATCTGAATTCCGGTCTCCC
DNA 2: TGGTGGCTACGACGGGATT
B20: GCGUAUC (DNA:RNA)
RNA: B2 RNA with A25G, U26C, G29A, A30U, G31C
DNA 1: CAATCTGAATTCCGGTCTCCC
DNA 2: TGGTGGCTACGACGGGATT
B21: GUGUAUC (DNA:RNA)
RNA: B2 RNA with A25G, G29A, A30U, G31C
DNA 1: CAATCTGAATTCCGGTCTCCC
DNA 2: TGGTGGCTACGACGGGATT
B22: UAUCUUG (DNA:RNA)
RNA: B1 RNA with C25U, G26A, A28C, A31G
DNA 1: CAATCTGAATTCCGGTCTCCC
DNA 2: TGGTGGCTACGACGGGATT
B23: CAAGCAG (DNA:RNA)
RNA: B2 RNA with A25C, U26A, G27A, U28G, G29C
DNA 1: CAATCTGAATTCCGGTCTCCC
DNA 2: TGGTGGCTACGACGGGATT
B24: CACGUCU (DNA:RNA)
RNA: B1 RNA with G26A, U27C, A28G, U30C, A31U
DNA 1: CAATCTGAATTCCGGTCTCCC
DNA 2: TGGTGGCTACGACGGGATT
B25: UGGGAGA (DNA:RNA)
RNA: B1 RNA with C25U, U27G, A28G, U29A, U30G
DNA 1: CAATCTGAATTCCGGTCTCCC
DNA 2: TGGTGGCTACGACGGGATT
B26: CUGGAGA (DNA:RNA)
RNA: B2 RNA with A25C, U28G, G29A, A30G, G31A
DNA 1: CAATCTGAATTCCGGTCTCCC
DNA 2: TGGTGGCTACGACGGGATT
B27: UGGGGGA (DNA:RNA)
RNA: B2 RNA with A25U, U26G, U28G, A30G, G31A
DNA 1: CAATCTGAATTCCGGTCTCCC
DNA 2: TGGTGGCTACGACGGGATT
B28: UGGGAUG (DNA:RNA)
RNA: B2 RNA with A25U, U26G, U28G, G29A, A30U
DNA 1: CAATCTGAATTCCGGTCTCCC
DNA 2: TGGTGGCTACGACGGGATT
B29: CGGAUGU (DNA:RNA)
RNA: B1 RNA with U27G, U30G, A31U
DNA 1: CAATCTGAATTCCGGTCTCCC
DNA 2: TGGTGGCTACGACGGGATT
B30: CUGGAUG (DNA:RNA)
RNA: B2 RNA with A25C, U28G, G29A, A30U
DNA 1: CAATCTGAATTCCGGTCTCCC
DNA 2: TGGTGGCTACGACGGGATT
B31: UGCGAUC (DNA:RNA)
RNA: B1 RNA with C25U, U27C, A28G, U29A, A31C
DNA 1: CAATCTGAATTCCGGTCTCCC
DNA 2: TGGTGGCTACGACGGGATT
B32: UGGAUGU (DNA:RNA)
RNA: B1 RNA with C25U, U27G, U30G, A31U
DNA 1: CAATCTGAATTCCGGTCTCCC
DNA 2: TGGTGGCTACGACGGGATT
B33: UGCGCGA (DNA:RNA)
RNA: B1 RNA with C25U, U27C, A28G, U29C, U30G
DNA 1: CAATCTGAATTCCGGTCTCCC
DNA 2: TGGTGGCTACGACGGGATT
B34: UGCGAUG (DNA:RNA)
RNA: B1 RNA with C25U, U27C, A28G, U29A, A31G
DNA 1: CAATCTGAATTCCGGTCTCCC
DNA 2: TGGTGGCTACGACGGGATT
B35: CCCUGGA (DNA:RNA)
RNA: B2 RNA with A25C, U26C, G27C, A30G, G31A
DNA 1: CAATCTGAATTCCGGTCTCCC
DNA 2: TGGTGGCTACGACGGGATT
B36: UGGAUUU (DNA:RNA)
RNA: B1 RNA with C25U, U27G, A31U
DNA 1: CAATCTGAATTCCGGTCTCCC
DNA 2: TGGTGGCTACGACGGGATT

This assay addresses T1, RBFOX1 RRM RbFoxmut (Fox-RRM*) (Homo sapiens, UniProt Q9NWB1 109-208, R118D;E147R;N151S;E152T).
T1 sequence: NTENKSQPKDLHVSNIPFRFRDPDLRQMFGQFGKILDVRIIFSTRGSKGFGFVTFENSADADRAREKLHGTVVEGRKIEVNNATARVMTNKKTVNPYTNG
The experiment in a line: EMSA; HiTS-Eq, 1 nM pool, 10 min; buffer printed only for the single-RNA assays: 10 mM Tris pH 7.5, 150 mM NaCl, 3.4 mM EDTA, 0.001% NP-40, 30 C. The note with it: tags: His6 N-terminal (pET28a); label: 5' 32P. The method in brief: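 Relative association constants, normalised to the cognate motif, were derived by comparing read counts of each RNA species with those of the control reaction. The RNA sequenced was the free fraction, separated by 8% native PAGE after a 10 min equilibration in 50 µL of 1 nM 5′-radiolabelled RNA (7 randomized nucleotides) with increasing concentrations of purified wild-type or mutant RbFox RRM.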
A general note: Mobility shift assays separate free from complexed probe on a gel.
Consider B1, for which the binding signal was 0.126 KA relative to UGCAUGU. The result for B2 reads 0.17 KA relative to UGCAUGU. As for B3, the binding signal was 0.0824 KA relative to UGCAUGU. Turning to B4, the binding signal was 0.0763 KA relative to UGCAUGU.

For the molecule B5, the binding signal is 0.0664 KA relative to UGCAUGU.

Consider B6, for which the binding signal was 0.118 KA relative to UGCAUGU.

With B7, the binding signal was 1.01 KA relative to UGCAUGU. The result for B8 reads 0.395 KA relative to UGCAUGU.

Take B9: the binding signal is 0.268 KA relative to UGCAUGU. Take B10: the binding signal is 0.209 KA relative to UGCAUGU. The result for B11 reads 0.0739 KA relative to UGCAUGU. With B12, the binding signal is 0.0721 KA relative to UGCAUGU. B13: the binding signal was 0.106 KA relative to UGCAUGU. The result for B14 reads 0.133 KA relative to UGCAUGU. The result for B15 reads 0.0819 KA relative to UGCAUGU; that for B16, 0.0934 KA relative to UGCAUGU.

B17: the binding signal is 0.163 KA relative to UGCAUGU.

Turning to B18, the binding signal was 0.0751 KA relative to UGCAUGU.

B19: the binding signal is 0.523 KA relative to UGCAUGU. Take B20: the binding signal is 0.194 KA relative to UGCAUGU. Next, B21: 0.424 KA relative to UGCAUGU; B22: 0.0958 KA relative to UGCAUGU. B23: the binding signal was 0.0856 KA relative to UGCAUGU. For the molecule B24, the binding signal was 0.0849 KA relative to UGCAUGU.

In the case of B25, the binding signal was 0.137 KA relative to UGCAUGU. In the case of B26, the binding signal is 0.0675 KA relative to UGCAUGU. The result for B27 reads 0.102 KA relative to UGCAUGU; that for B28, 0.691 KA relative to UGCAUGU.

For B29, the binding signal was 0.281 KA relative to UGCAUGU. As for B30, the binding signal was 0.646 KA relative to UGCAUGU.

Turning to B31, the binding signal was 0.286 KA relative to UGCAUGU. The result for B32 reads 0.756 KA relative to UGCAUGU; that for B33, 0.0898 KA relative to UGCAUGU; that for B34, 0.493 KA relative to UGCAUGU. With B35, the binding signal is 0.0858 KA relative to UGCAUGU.

As to B36, the binding signal is 0.0654 KA relative to UGCAUGU.
